This is a sample that favours compounds with a hit; in the whole collection about 4.5% have one here.
Efflux pump mplx: blocks antifungal efflux pumps in multiplex yeast assay; inhibition, % at 10 µM; 0.44% of 330,000 active; S. cerevisiae Candida pump triplex, Nile Red efflux; AID 485275;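 active means plate passing quality check with inhibition over a set limit, or well fluorescence over plate mean plus 4 SD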;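 further: Nile Red retained in pooled yeast measured as flow cytometry median fluorescence; 0% = buffer negative control and 100% = Enniatin B positive control; higher means more Nile Red kept so more efflux inhibition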
ALR H2O2 inh: human ALR oxidase inhibition via reduced H2O2 | purified ALR, DTT oxidation, H2O2 HRP-luminol luminescence | 3.8% of 290,000 active | inhibition, % (no concentration beside the values) | P55789;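 active means mean replicate inhibition above about 79%, with every replicate also reaching it, limit read from the data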
Rtt109 HAT inh: blocks Candida albicans Rtt109/Vps75 acetyltransferase activity | inhibition, % at 34.9 µM | 0.16% of 330,000 active | Q5AAJ8 | purified Rtt109/Vps75, ThioGlo CoA-SH fluorescence, 4 h;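 active means inhibition of at least 50% in every replicate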
GRK2 aptamer HTS: blocks RNA aptamer binding to human GRK2; P25098; bead flow cytometry, FAM-aptamer displacement from GRK2; inhibition of aptamer binding, % at 10 µM; 0.59% of 330,000 active; AID 488847;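 active means inhibition of aptamer binding above 40%, roughly 3 SD of noise, on plates passing a quality check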;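 further: median bead fluorescence of bound FAM aptamer so fluorescent compounds give negative values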
Target sequence (P25098 whole entry, looked up): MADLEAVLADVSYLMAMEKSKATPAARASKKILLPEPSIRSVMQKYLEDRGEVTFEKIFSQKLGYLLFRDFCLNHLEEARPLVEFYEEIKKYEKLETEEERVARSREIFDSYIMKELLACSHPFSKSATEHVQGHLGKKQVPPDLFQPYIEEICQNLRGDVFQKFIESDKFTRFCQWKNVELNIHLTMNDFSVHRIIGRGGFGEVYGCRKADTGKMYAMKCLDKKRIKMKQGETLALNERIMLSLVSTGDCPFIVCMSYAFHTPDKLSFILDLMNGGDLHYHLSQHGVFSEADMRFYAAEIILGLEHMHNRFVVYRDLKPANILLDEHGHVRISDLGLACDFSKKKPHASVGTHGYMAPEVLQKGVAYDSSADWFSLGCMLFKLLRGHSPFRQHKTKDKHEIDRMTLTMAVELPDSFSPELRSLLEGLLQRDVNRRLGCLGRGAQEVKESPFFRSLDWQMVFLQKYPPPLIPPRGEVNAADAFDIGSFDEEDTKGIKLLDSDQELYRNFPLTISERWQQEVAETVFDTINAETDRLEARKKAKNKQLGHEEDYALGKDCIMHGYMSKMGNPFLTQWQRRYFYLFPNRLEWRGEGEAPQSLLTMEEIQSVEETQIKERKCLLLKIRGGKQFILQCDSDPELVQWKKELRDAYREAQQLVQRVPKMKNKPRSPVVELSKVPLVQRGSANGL
HDAC3 inhib: blocks human histone deacetylase 3; recombinant HDAC3, fluorogenic peptide/trypsin coupled, fluorescence; inhibition, % at 8.3 µM; 0.15% of 320,000 active; in the data active means inhibition above about 26%, passing the limit was not always enough
Rce1 inh: yeast Ras-converting enzyme inhibition; 0.27% of 290,000 active; calls only; yeast membranes, quenched prenylated peptide cleavage fluorescence;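 active means fall in fluorescence gain of 50% or more versus controls, with final raw signal at or below 3038400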;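 further: plate controls were neutral control wells for no effect and wells lacking membranes for full effect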
Active calls of the source: *; i = inactive; u = inconclusive; x = no result shown.

SMILES	Efflux pump mplx	ALR H2O2 inh	Rtt109 HAT inh	GRK2 aptamer HTS	HDAC3 inhib	Rce1 inh
O=C(Nc1ccccc1Cl)c1ccc(S(=O)(=O)NCC2CCCO2)cc1 (stereo not drawn)	-0.1	-0.2	-1.9	4.0	-1.5	i
Oc1ccc(C2=CSC3=NCCN23)cc1O	0.3	99.6*	1.2	2.0	0.1	i
CCc1nnc(NC(=O)CSc2sc3c(O)cc(=O)[nH]c3c2C#N)s1	-0.5	98.4*	9.0	9.0	-4.6	i
O=C(O)c1cccc(NC(=O)c2cccc(S(=O)(=O)N3CCc4ccccc43)c2)c1	0.2	x	6.5	5.0	1.7	i
Cc1ccc(-c2nnc(Nc3ccc4c(c3)OCO4)c3ccccc23)cc1S(N)(=O)=O	-0.3	x	3.7	2.0	x	i
CCCN1CCC(=O)N([C@H](CSc2ccc(OC)cc2)CC(C)C)CC1	0.0	98.5*	2.1	0.0	5.5	i
CCOC(=O)c1ccc(CNC(=O)Cn2nnc(-c3ccccc3)n2)o1	-0.1	9.1	-2.8	0.0	8.4	i
CCCCN1C2CCCC1CC(NC(=O)c1cccc(Cl)c1)C2 (stereo not drawn)	-0.1	x	-0.5	10.0	-6.3	i
COc1ccc(S(=O)(=O)n2nc(OC(=O)c3ccc(C)cc3)cc2N)cc1	-0.1	x	1.2	0.0	61.4*	i
O=[N+]([O-])C1C(c2ccccc2)=NOC1c1ccccc1O (stereo not drawn)	0.0	3.1	-12.1	0.0	8.0	i
Oc1ccc2cc(Br)ccc2c1CN1CCCC1	-0.1	76.5*	8.1	0.0	1.5	i
CCn1c(SCC(=O)c2ccccc2)nnc1-c1cccnc1	-0.1	91.0*	0.9	0.0	-0.9	x
Cc1ccc(-c2nc(CS(=O)CC(=O)NCc3ccco3)c(C)o2)cc1 (stereo not drawn)	0.0	99.2*	2.5	2.0	-1.3	i
Nc1nc(SCC(=O)OCc2ccccc2)[nH]c(=O)c1NC(=O)c1ccco1	0.5	99.7*	-6.5	0.0	x	i
O=C(Nc1ccncc1)c1ccc2ncsc2c1	0.0	98.3*	-3.7	0.0	0.8	i
CCN(CC)C(=O)N1CCN(c2c([N+](=O)[O-])c(=O)oc3ccccc23)CC1	-0.1	-0.2	-4.9	1.0	3.1	x
O=C(CSc1nc2ccccc2s1)NC1CCS(=O)(=O)C1 (stereo not drawn)	0.1	89.9*	11.8	1.0	1.3	i
CCC(C)c1c(O)nc(SCC(=O)c2ccccc2)[nH]c1=O (stereo not drawn)	0.3	99.2*	-141.6	0.0	33.0*	i
CCOc1ccc(-c2nc(CSCC(=O)NCCCN3CCCC3=O)c(C)o2)cc1	0.1	98.9*	-6.1	3.0	-5.2	i
CCOc1ccc(S(=O)(=O)N(C)CC(=O)NCCN2CCOCC2)cc1	-0.1	1.5	0.7	0.0	5.1	i
COc1ccc(NCc2ccc3c(c2)OCO3)cc1Cl	-0.1	96.7*	-11.4	2.0	-7.2	i
CC(C)CC(COCc1ccc(Cl)cc1)N1CCN(C(=O)c2cccc(C(F)(F)F)c2)CCC1=O (stereo not drawn)	x	-6.7	9.6	x	16.9	i
O=C1CSC(c2ccccc2[N+](=O)[O-])N1c1ccc(O)cc1 (stereo not drawn)	0.0	-16.2	3.1	0.0	4.9	i
O=C(CN1C(=O)CSc2ccccc21)Nc1ccc2c(c1)OCCO2	-0.8	-1.9	-5.4	1.0	-0.7	i
Cc1ccc2c(C)nc(SC(C(=O)c3ccccc3)c3ccccc3)nc2c1 (stereo not drawn)	-0.2	-19.0	-3.0	5.0	-7.9	i
SMILES	Efflux pump mplx	ALR H2O2 inh	Rtt109 HAT inh	GRK2 aptamer HTS	HDAC3 inhib	Rce1 inh
Cc1ccc(C)n1-c1cccc(C(=O)O)c1	-0.5	-4.2	x	96.0*	9.8	i
CC(C)C[C@H](NC(=O)c1nc[nH]c1C(=O)N[C@@H](CC(C)C)C(=O)OC(C)(C)C)C(=O)OC(C)(C)C	0.2	0.7	-2.6	2.0	1.0	i
CC1(C)CC(=O)C2=C(C1)Nc1ccccc1NC2c1ccc2c(c1)OCO2 (stereo not drawn)	0.0	99.5*	-20.0	0.0	-0.8	i
COc1ccc(NC(C)=[N+](C)CCNS(=O)(=O)c2ccc(Cl)cc2)cc1Cl	0.1	1.2	1.7	5.0	-2.4	i
COc1cc(/C=N/NC(=O)c2nc(C)cc(C)n2)ccc1O	0.0	99.0*	10.1	2.0	-2.7	i
CC1CCN(C(=O)c2[nH]cnc2C(=O)N[C@@H](C)c2ccccc2)CC1	-0.1	-0.5	2.7	2.0	-1.8	x
O=C(CN1CCN(c2ccc(O)cc2)CC1)Nc1cc(S(=O)(=O)N2CCCCC2)ccc1Cl	0.3	45.1	4.6	6.0	6.2	i
O=C(CSc1nnc(NC(=O)C2CCC2)s1)Nc1ccccc1Br	-0.2	-0.9	-2.4	0.0	u	i
CN(C)c1ccc(C=C2SC(=S)NC2=O)cc1	x	x	-0.1	x	x	x
O=C(C(Cc1ccccc1)NS(=O)(=O)c1cccc2cccnc12)N1CCc2ccccc21 (stereo not drawn)	-0.1	88.0*	-1.9	0.0	2.5	i
Cc1ccccc1Nc1c(-c2ccncc2)nc2ccc(Br)cn12	0.0	98.4*	1.2	3.0	1.7	i
CCCC(=O)Nc1ccc(NC(=O)Cc2ccccc2)cn1	0.0	99.1*	-7.9	0.0	-1.5	i
CCCCNC(=O)CSc1nc2ccc(Nc3nc(N4CCOCC4)nc(N4CCOCC4)n3)cc2s1	0.2	-1.9	1.4	1.0	-5.0	i
